# Measured values published in ChEMBL document CHEMBL3988442, “University of Dundee, Small-Polar-MMV Screening Library” (2021).
# For some assays here: Measured potencies and affinities stand elsewhere.
# What was measured:
# Design in all cases: scale not given: direction of the effect not stated beside the values
# [1] = biological target: Protein translocase subunit SecA (Escherichia coli (strain K12)) (UniProt P10408); test: Assay to Identify E. coli SecA ATPase Inhibitors; format: functional; conditions: 30 µM
# [2] = biological target: T1, Ubiquitin-activating enzyme e1, putative (Leishmania donovani (strain BPK282A1)) (UniProt E9BSI1); test: Leishmania donovani Ubiquitin Activating Enzyme (LdE1); format: functional; conditions: 30 µM
# T1 sequence (whole entry): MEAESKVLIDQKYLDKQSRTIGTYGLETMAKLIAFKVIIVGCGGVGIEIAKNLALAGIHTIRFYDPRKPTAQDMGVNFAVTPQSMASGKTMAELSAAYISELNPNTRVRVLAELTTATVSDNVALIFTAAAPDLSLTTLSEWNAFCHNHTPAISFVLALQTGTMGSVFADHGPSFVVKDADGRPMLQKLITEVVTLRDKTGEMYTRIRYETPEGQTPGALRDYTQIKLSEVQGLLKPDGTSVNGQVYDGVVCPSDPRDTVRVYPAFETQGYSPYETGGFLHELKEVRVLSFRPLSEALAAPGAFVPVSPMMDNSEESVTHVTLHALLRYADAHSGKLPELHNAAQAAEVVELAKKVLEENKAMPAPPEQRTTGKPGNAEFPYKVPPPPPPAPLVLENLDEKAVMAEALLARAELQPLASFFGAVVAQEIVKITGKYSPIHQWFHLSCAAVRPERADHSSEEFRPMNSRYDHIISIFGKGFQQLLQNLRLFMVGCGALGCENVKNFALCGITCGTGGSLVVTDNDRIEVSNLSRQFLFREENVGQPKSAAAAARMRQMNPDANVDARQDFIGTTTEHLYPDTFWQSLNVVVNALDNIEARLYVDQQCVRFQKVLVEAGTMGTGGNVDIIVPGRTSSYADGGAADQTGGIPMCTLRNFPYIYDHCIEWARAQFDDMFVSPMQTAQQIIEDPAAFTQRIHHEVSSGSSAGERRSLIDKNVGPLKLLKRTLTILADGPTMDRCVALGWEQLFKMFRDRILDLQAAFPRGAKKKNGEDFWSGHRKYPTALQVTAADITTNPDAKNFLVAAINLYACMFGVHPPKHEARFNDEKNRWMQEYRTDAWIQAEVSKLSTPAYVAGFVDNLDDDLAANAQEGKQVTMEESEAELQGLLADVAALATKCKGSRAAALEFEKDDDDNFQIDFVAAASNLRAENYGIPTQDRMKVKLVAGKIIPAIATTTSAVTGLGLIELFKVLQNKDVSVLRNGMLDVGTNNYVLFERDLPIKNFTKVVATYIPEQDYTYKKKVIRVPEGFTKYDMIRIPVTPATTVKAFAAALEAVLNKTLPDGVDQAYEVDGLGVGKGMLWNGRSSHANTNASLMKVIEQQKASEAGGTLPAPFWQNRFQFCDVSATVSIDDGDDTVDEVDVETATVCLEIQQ
# [3] = biological target: AMP-activated protein kinase, AMPK (Homo sapiens) (UniProt P54646+O43741+P54619+Q9UGJ0+Q9Y478+Q13131+Q9UGI9); test: AMP-dependent Kinase enzyme assay. An in vitro enzyme assay that detects ADP turnover that is directly proportional to AMPK activity. This uses naive AMPK that is activated during the assay with MK-8722; format: functional; conditions: 30 µM
# [4] = biological target: Sialic acid-binding Ig-like lectin 9 (Homo sapiens) (UniProt Q9Y336); test: Hs-Siglec9 ALPHAscreen SOP 20170721; conditions: 10 µM
# [5] = tested on: Trypanosoma cruzi; test: Trypanosoma cruzi phosphomannomutase and mannose-1-phosphate guanylyltransferase assay; format: functional; conditions: 10 µM
# [6] = biological target: T2, Arginase-2, mitochondrial (Homo sapiens) (UniProt P78540); test: in vitro enzyme assay to detect the production of urea directly proportional to the activity of Arginase II; format: functional; conditions: 33.3 µM; also: in the data most compounds retested in dose-response had high values
# T2 sequence (whole entry): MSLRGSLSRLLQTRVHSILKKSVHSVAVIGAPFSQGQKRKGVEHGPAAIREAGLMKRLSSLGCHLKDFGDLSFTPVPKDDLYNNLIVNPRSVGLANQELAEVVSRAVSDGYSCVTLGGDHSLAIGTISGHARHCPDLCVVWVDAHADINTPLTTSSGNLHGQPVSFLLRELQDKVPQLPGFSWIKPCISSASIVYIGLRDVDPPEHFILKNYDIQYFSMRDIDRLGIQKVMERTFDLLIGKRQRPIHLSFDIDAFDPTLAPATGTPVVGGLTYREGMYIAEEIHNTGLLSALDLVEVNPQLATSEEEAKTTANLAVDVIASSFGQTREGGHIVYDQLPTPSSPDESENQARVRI
# [7] = biological target: T3, Proteasome subunit beta (Trypanosoma cruzi) (UniProt O96673); test: Trypanosoma cruzi proteasome chymotrypsin-like activity (TcProtChymo) assay.; also: in the data most compounds retested in dose-response had high values; format: functional; conditions: 9.37 µM
# T3 sequence (whole entry): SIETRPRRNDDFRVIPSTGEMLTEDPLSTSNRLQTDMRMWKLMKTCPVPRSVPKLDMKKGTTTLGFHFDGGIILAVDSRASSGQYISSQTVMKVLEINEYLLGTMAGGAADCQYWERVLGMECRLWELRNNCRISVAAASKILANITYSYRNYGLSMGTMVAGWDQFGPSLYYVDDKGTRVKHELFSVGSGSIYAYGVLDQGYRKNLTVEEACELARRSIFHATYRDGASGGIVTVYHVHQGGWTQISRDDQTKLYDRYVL
# [8] = species: Homo sapiens; test: To identify inhibition of the IFN signalling (Jak-Stat) pathway via expression of an eGFP reporter gene under the control of an IFN-stimulated response element (ISRE) containing MxA promoter.; format: functional; conditions: 30 µM
# [9] = biological target: T4, Tyrosyl-tRNA synthetase, putative (Trypanosoma cruzi (strain CL Brener)) (UniProt Q4DSP6); test: Trypanosoma cruzi tyrosyl tRNA synthetase (TcYRS) _High Tyrosine SOP; format: functional; conditions: 30 µM; also: in the data most compounds retested in dose-response had high values
# T4 sequence (whole entry): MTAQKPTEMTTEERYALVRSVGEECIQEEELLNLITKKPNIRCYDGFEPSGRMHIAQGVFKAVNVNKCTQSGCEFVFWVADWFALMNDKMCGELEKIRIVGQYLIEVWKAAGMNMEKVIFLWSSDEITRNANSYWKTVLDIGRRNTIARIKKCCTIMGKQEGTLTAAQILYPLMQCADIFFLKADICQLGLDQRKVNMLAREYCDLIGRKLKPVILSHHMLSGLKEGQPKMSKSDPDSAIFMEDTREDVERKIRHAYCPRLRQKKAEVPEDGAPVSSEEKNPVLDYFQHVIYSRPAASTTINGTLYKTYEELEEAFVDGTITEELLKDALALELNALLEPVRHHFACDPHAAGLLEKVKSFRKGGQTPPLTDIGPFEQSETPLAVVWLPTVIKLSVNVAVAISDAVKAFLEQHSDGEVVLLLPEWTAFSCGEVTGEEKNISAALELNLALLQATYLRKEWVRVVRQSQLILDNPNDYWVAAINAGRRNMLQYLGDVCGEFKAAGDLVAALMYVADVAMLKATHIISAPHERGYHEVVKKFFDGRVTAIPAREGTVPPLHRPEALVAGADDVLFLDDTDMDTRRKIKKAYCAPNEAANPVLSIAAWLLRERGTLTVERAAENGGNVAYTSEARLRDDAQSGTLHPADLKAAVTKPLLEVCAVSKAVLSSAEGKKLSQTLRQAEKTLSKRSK
# [10] = biological target: T4, Tyrosyl-tRNA synthetase, putative (Trypanosoma cruzi (strain CL Brener)); test: Trypanosoma cruzi tyrosyl tRNA synthetase (TcYRS) SOP; format: functional; conditions: 30 µM
# [11] = biological target: Chromo domain-containing protein 1 (Saccharomyces cerevisiae (strain ATCC 204508 / S288c) (Baker's yeast)) (UniProt P32657); test: ScCHD-1 Enzyme Inhibition Assay; format: functional; conditions: 30 µM; also: in the data most compounds retested in dose-response had high values
# Chromo domain-containing protein 1 (Saccharomyces cerevisiae (strain ATCC 204508 / S288c) (Baker's yeast)), sequence (P32657 whole entry, the tested form may be a part): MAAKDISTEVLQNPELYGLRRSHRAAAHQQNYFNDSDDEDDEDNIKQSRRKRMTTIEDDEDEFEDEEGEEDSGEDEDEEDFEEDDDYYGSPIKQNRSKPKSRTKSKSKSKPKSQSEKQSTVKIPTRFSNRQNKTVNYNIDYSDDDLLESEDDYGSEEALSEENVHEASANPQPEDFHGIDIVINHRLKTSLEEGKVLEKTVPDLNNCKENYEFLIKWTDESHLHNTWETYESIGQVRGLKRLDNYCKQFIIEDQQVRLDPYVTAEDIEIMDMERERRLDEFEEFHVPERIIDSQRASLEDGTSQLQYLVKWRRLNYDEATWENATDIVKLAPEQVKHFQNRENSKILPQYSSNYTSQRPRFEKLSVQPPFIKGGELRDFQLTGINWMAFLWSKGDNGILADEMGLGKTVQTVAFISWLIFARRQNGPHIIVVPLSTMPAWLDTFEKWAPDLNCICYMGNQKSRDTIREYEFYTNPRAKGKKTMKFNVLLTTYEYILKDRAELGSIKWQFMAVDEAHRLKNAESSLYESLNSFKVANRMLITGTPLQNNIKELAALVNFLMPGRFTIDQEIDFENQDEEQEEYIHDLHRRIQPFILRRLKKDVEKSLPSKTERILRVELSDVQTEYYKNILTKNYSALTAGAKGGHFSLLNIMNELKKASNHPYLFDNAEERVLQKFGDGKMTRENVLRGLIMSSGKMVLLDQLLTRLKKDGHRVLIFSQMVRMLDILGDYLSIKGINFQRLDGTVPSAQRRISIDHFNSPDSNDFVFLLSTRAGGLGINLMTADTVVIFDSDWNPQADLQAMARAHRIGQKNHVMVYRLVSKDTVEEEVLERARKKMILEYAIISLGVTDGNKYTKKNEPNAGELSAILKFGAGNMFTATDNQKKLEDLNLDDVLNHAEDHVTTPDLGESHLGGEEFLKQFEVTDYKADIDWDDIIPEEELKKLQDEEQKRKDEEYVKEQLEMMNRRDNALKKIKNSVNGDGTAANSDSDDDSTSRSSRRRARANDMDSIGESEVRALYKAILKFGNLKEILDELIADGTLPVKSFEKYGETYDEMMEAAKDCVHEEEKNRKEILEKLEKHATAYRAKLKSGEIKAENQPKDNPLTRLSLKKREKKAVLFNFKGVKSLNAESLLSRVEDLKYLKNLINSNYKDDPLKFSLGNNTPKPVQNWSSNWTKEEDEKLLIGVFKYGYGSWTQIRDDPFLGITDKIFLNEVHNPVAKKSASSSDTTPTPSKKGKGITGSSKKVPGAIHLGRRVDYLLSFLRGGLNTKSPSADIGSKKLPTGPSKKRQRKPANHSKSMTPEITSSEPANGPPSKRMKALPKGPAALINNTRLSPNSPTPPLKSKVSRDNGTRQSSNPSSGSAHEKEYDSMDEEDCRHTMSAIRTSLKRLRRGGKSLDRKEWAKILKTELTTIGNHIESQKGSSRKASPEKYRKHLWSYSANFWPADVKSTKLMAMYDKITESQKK
# Sialic acid-binding Ig-like lectin 9 (Homo sapiens), sequence (Q9Y336 whole entry): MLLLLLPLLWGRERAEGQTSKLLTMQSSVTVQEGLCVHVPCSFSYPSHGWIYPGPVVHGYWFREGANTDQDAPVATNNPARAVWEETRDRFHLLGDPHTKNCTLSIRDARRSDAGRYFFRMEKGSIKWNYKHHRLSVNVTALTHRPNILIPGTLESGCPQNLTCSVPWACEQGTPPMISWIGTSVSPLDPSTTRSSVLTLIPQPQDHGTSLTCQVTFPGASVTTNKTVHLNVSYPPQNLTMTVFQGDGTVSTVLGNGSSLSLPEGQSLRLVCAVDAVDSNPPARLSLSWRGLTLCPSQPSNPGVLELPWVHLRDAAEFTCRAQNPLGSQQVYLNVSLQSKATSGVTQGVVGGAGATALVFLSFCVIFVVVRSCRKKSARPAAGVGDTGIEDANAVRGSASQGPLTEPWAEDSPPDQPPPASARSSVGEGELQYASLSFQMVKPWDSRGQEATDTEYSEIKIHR
# Protein translocase subunit SecA (Escherichia coli (strain K12)), sequence (P10408 whole entry): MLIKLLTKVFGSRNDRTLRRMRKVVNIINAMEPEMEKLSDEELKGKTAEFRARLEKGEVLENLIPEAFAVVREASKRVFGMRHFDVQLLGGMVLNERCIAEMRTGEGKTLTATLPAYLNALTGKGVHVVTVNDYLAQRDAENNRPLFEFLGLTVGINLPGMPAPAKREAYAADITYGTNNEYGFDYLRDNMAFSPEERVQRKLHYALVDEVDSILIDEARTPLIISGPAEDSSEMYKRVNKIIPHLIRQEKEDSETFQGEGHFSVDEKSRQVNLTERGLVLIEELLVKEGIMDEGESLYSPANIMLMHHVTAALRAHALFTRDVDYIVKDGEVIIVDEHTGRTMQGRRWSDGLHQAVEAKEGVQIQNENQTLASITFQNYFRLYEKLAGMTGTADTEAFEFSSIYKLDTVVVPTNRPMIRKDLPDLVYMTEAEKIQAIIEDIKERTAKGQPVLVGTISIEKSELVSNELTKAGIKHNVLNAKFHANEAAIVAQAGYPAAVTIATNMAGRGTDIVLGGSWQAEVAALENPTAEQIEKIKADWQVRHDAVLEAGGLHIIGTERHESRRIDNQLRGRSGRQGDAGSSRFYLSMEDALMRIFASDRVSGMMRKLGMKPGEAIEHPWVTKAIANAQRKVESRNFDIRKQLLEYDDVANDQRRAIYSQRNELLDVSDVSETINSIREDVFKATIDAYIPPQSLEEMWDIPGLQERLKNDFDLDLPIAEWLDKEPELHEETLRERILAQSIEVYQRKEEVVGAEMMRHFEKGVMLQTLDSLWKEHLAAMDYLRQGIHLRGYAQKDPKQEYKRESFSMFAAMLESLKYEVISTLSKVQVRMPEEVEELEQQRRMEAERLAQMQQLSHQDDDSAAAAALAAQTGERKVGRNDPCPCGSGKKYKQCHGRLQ
SMILES,Percent Effect [1] [%],Percent Effect [2] [%],Percent Effect [3] [%],Percent Effect [4] [%],Percent Effect [5] [%],Percent Effect [6] [%],Percent Effect [7] [%],Percent Effect [8] [%],Percent Effect [9] [%],Percent Effect [10] [%],Percent Effect [11] [%]
Cc1ccc(OCC(=O)NS(=O)(=O)c2cccnc2)cc1C,0.796,15.8,3.98,-2.26,-7.52,-3.45,17.4,29.1,-1.47,4.88,-9.25
CNC(=O)CC1CCN(Cc2nc(-c3ccc(SC)cc3)oc2C)CC1,-7,2.7,-0.898,2.66,-2.7,-0.952,11.7,13.2,7.94,0,-2.7
O=C(NCc1nnc2n1CCCCC2)N1CCc2sccc2C1,0.647,16.5,-6.61,2.88,1.95,2.8,13,16.8,0,10.1,-27
O=C(CCn1cnnc1)N1CCCC(c2ncc[nH]2)C1 (configuration not stated),1.63,5.48,11.6,0.524,-6.27,2.27,8.52,6.13,3.23,12.5,-7.06
COc1ccccc1OCC(=O)NS(=O)(=O)c1ccccc1F,-3.52,13.5,-3.34,25.9,4.44,-0.952,11.9,6.7,2.65,9.76,-10.8
Cn1cnc2c1CCN(Cc1nc(COc3ccc(F)cc3)no1)C2,-9.01,7.89,3.1,1.46,-5.7,1.44,7.19,10.3,0.493,-6.17,-0.821
Cc1cc(C[S+]([O-])CC(=O)Nc2c(C)cccc2C)no1 (configuration not stated),-7.01,18.2,15.8,7.26,0.187,4.63,2.03,5.44,8.74,9.76,-3.01
CC(C#N)CSc1ccccc1NCC(=O)Nc1ccc(F)cc1 (configuration not stated),-7.84,-5.48,17.1,-9.84,-3.33,1.82,6.39,3.15,-8.6,-10,-0.597
COCCCn1ccnc1-c1cnc(OC)nc1,-0.0522,5.41,-3.25,0.687,-0.386,-3.33,21.6,-18.9,6.88,4.88,-3.88
CCn1c(Cn2cncn2)nnc1C1CCN(C(=O)CCSC)CC1,-3.03,2.7,-5.34,25.4,3.23,20.6,0.944,20.4,6.45,13.6,-3.37
O=C(c1ccc[nH]1)N1CCc2c(COCC3CC3)cncc2C1,0.487,13.5,0.508,-7.71,-4.99,0.955,29.1,0.5,3.24,12.8,0.2
CN1CCN(C2CCN(CCOc3ccc(F)cc3)CC2)C1=O,-8.87,2.6,0.436,-4,-3.18,-0.356,4.05,37.8,0,0,-7.75
Cc1nc(CNC(=O)Cn2nc(-c3ccc(F)cc3)oc2=O)cs1,-2.4,15.8,10.4,6.52,-1.32,-4.21,3.17,8.37,7.35,12.2,-5.84
CNC(=O)c1nc2c(s1)CCN(C(=O)c1cccnc1)CC2,2.24,0,4.01,3.91,-3.67,-50.4,3.42,3.61,3.12,5,-2.25
Cn1ccc2c(C(=O)N3CCC(C(N)=O)CC3)cccc21,0.857,14.7,2.71,-1.54,-4.13,-9.68,13.1,7.15,8.47,17.9,-10.7
COCCCn1c(CN2CCCC(O)C2)cnc1S(=O)(=O)C1CCCC1 (configuration not stated),-5.06,10.4,-2.5,10.5,4.62,-85.5,3.99,-9.18,3.23,11.1,-11
CCn1ncc2c1C(COCC1CC1)CN(S(=O)(=O)N(C)C)C2 (configuration not stated),0.0926,19.2,-8.78,10.2,2.78,-0.798,10.4,9.33,9.38,18.5,-8.61
COc1ccc(C2Nc3ccccc3C3=NCCCN32)cc1OC (configuration not stated),-5.46,-2.67,8.31,-1.83,-0.787,-1.63,-2.91,11.5,0,1.28,-8.33
CC(C)Oc1ccccc1C1CC(=O)Nc2c1cnn2C (configuration not stated),-2.1,-15.8,7.56,5.91,-3.21,-7.1,15.6,15.6,-2.13,2.6,-0.488
CC(=O)NCCc1ccc(S(=O)(=O)N(CC(C)C)C(C)C)s1,3,4.17,30.7,4.43,-6.9,-0.883,18.2,16.9,-2.1,-5.13,106
N#Cc1cccc(CN2CC[C@@H]3[C@@H]2CC(=O)N3Cc2cccnc2)c1,-2.43,16,12.4,1.95,-4.72,-1.17,13.7,-10.2,3.19,11.5,-1.86
c1cnnc(N2CCCC(NCc3nc(C4CC4)no3)C2)c1 (configuration not stated),-4.19,-2.6,-5.27,7.57,7.18,23.4,11.3,-1.78,16.1,28.4,-2.42
